Reference: PubChem BioAssay AID1076 (NMMLSC, 2008)
Active and inactive are the calls of the source.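 Rule for the calls: active = cell event count below 40, meaning activity score above 60 where score is 100 minus count; inactive = the rest.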

Assay: cytotoxicity in LNCaP prostate cells – cell-based, cell event count, single point, cytotoxicity control for prostate differentiation activator project, confirmation (AID 1076);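 note: counts scatter-gated live cells after medium removal discards detached dead cells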
Settings: LNCaP cell loss, flow cytometry event count, 4 d, stronger effect = lower value

| SMILES | cell event count (at 100 µM) | cell event count (event count, at 10 µM) |
| --- | --- | --- |
| CCOC(=O)N1CCN(C(=O)Cc2ccc(-n3c(=O)[nH]c4ccccc4c3=O)cc2)CC1 | 302 (inactive) | 265 |
| COc1ccc(C)cc1NC(=O)CCC(=O)Nc1ccc2nc(N3CCN(C)CC3)cc(C)c2c1 | 19 (inactive) | 369 |
| O=C(Cc1coc(-c2ccc(F)cc2)n1)N1CCOCC1 | 217 (inactive) | 71.5 |
| COc1ccc(Cl)cc1N1CCN(CCNC(=O)Nc2ccccc2C)CC1 | 6 (inactive) | 506 |
| COC(=O)Nc1sccc1C(=O)Nc1sccc1C(=O)OC | 144 (inactive) | 182 |
| CN(C)c1ccc(-c2nn3c(-c4ccc(Cl)cc4Cl)nnc3s2)cc1 | 6 (active) | 65.5 |
| COc1ccc(N2CCN(CCCNC(=O)CN3CCN(Cc4ccccc4C)C3=O)CC2)cc1 | 19 (inactive) | 87.5 |
| CCn1c(=O)cc(SCC(=O)NCCCN2CCN(c3ccc(F)cc3)CC2)c2ccccc21 | 14 (inactive) | 241 |
| Cn1c(=O)cc(SCC(=O)NCCCN2CCN(c3ccc(F)cc3)CC2)c2ccccc21 | 30 (inactive) | 211 |
| COc1ccc(-c2noc(CCC(=O)NCCCN3CCC(Cc4ccccc4)CC3)n2)cc1 | 23 (active) | 51 |
| COc1ccc(-c2cc(-c3ccc(F)cc3)nc(N3CCN(C)CC3)n2)cc1 | 3 (inactive) | 118 |
| Cc1cc(C)n2nnnc2c1C#N | 257 (inactive) | 172 |
| CCN(CCCNS(=O)(=O)c1ccc2c(c1)oc(=O)n2C)c1cccc(C)c1 | 27 (inactive) | 151 |
| CCOC(=O)c1c(C)[nH]c(C(=O)COC(=O)C2CC2C)c1C (stereo unspecified) | 37 (inactive) | 976 |
| Cc1cc(=O)n2nc(N3CCCC(C(=O)NCc4ccco4)C3)sc2n1 (stereo unspecified) | 325 (inactive) | 102 |
| O=C(Cc1ccc(-n2cccc2)cc1)NCc1cccs1 | 160 (inactive) | 133 |
| c1ccc(N2CCN(c3nnc(Cc4cccnc4)c4ccccc34)CC2)nc1 | 40 (inactive) | 434 |
| Cc1noc(/C=C/c2ccco2)c1S(=O)(=O)N1CCC(C(=O)N2CCc3ccccc3C2)CC1 | 174 (inactive) | 197 |
| Cc1ccc(-n2c(SCC(=O)Nc3nccs3)nc3c(c2=O)SCC3)cc1 | 83 (inactive) | 282 |

| SMILES | cell event count (at 100 µM) | cell event count (event count, at 10 µM) |
| --- | --- | --- |
| Cc1ccc(C)c(N2CCN(CCCNC(=O)Cn3cc4c(n3)CCCCC4)CC2)c1 | 3 (active) | 53.5 |
| Cc1ccccc1-c1nc(CN2CCC(C(=O)NCCCN3CCCC3)CC2)c(C)o1 | 20 (inactive) | 65 |
| O=C(NCCc1c[nH]c2ccccc12)C(F)(F)C(F)F | 111 (inactive) | 118 |
| CCC(C)NC(=O)c1cn(C)c(=O)c2cc(OC)c(OC)cc12 (stereo unspecified) | 386 (inactive) | 302 |
| CCc1ccc(-c2nc(CN3CCC(C(=O)NCc4ccc(F)cc4)CC3)c(C)o2)cc1 | 1 (active) | 62.5 |
| O=C(NCCCN1CCN(c2ccccc2F)CC1)C1CCCN(S(=O)(=O)c2cnc[nH]2)C1 (stereo unspecified) | 425 (inactive) | 166 |
| Cc1cc(O)c(-c2cc(C(=O)Nc3ccc(S(=O)(=O)N4CCOCC4)cc3)[nH]n2)cc1C | 36 (inactive) | 86 |
| Cc1cc(=O)oc(C)c1C(=O)NCCCN1CCN(c2ccccc2F)CC1 | 232 (inactive) | 308 |
| COc1ccc2c(c1)CCc1c(C(=O)Nc3cc(C)n(Cc4ccc(Cl)cc4)n3)noc1-2 | 43 (inactive) | 406 |
| Cn1c(=O)[nH]c(=O)c2c1nc(Br)n2CCCSc1nc2ccccc2o1 | 8 (inactive) | 96 |
| C=CCn1c(=N)n(CC(O)COc2ccc(OC)cc2)c2ccccc21 (stereo unspecified) | 37 (inactive) | 126 |
| CCN1CCCC1CNC(=O)c1cc2c(-c3ccc(Cl)cc3)nn(C)c2s1 (stereo unspecified) | 14 (inactive) | 88.5 |
| CN(C)CCCN1c2ccccc2CCc2ccc(Cl)cc21 | 43 (inactive) | 74 |
| CCCc1ccc(Oc2cn[nH]c2-c2ccc(O)c(C)c2O)cc1 | 5 (inactive) | 106 |
| Cc1noc(C)c1S(=O)(=O)N1CCC(C(=O)NCCN2CCC(C)CC2)CC1 | 300 (inactive) | 188 |
| C=CCn1c(=N)n(CC(O)COc2ccccc2OC)c2ccccc21 (stereo unspecified) | 29 (inactive) | 94 |
| CCc1ccc(-c2nc(CN3CCC(C(=O)NCc4ccco4)CC3)c(C)o2)cc1 | 25 (inactive) | 172 |
| COc1ccccc1CNC(=O)C1CCN(Cc2nc(-c3cccc(Cl)c3)oc2C)CC1 | 9 (inactive) | 158 |
| COc1ccccc1N1CCN(Cc2cc(Br)c(O)c3ncccc23)CC1 | 17 (active) | 35.5 |
